Data on 40 compounds can be found in PubChem BioAssay (EPA / NIEHS).

Calls of active or inactive are those of the source. How the source made its calls: active means hit-call score of the fitted dose curve at least 0.9, where 1 is the maximum; inactive means score below 0.9.

Sequence of Signal transducer and activator of transcription 3 (Homo sapiens) (P40763 whole entry, looked up): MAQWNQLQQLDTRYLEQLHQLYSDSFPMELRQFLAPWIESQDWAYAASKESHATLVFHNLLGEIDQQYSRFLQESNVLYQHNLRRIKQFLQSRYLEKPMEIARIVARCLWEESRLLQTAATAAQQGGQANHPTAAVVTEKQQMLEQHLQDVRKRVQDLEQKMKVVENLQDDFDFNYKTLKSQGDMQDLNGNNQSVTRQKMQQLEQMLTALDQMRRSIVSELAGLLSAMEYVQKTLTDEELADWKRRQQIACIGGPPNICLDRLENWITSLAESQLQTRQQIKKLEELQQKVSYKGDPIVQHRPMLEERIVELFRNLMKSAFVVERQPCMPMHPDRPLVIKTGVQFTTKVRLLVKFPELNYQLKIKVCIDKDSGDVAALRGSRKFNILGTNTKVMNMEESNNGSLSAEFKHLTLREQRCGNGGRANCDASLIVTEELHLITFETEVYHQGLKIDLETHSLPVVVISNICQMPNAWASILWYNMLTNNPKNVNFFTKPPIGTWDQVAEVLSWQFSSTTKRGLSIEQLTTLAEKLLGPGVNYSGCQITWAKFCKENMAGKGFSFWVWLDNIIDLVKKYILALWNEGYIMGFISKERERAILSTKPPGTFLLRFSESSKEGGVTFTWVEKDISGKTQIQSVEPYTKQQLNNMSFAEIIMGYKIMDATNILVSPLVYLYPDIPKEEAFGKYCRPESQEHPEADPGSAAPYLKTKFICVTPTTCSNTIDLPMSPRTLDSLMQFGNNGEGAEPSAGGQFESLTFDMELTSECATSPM

Read-out in the assay: Signal transducer and activator of transcription 3 (Homo sapiens) (UniProt P40763)
The assay is described as follows: LTEA_HepaRG_STAT3: Life Technologies and Expression Analysis (LTEA) Assay for Signal transducer and activator of transcription (STAT3) using HepaRG (AID 2283529). The note with it: mRNA level, 48 h; actives raise or lower the signal. The procedure:
LTEA_HepaRG is a cell based, multiplexed-readout assay that uses HepaRG, a human liver cell line, with measurements taken at 48 hours after chemical dosing on a 96-well plate.LTEA_HepaRG_STAT3 is one of 102 assay component(s) measured in the LTEA HepaRG cell culture assay. It is a marker of Cell proliferation, survival, death.Data from the assay component LTEA_HepaRG_STAT3 was analyzed into 1 endpoint. This assay endpoint, LTEA_HepaRG_STAT3, was analyzed with bidirectional fitting relative to DMSO as the negative control and baseline of activity. Using a type of inducible reporter, measures of mRNA induction for gain or loss-of-signal activity can be used to understand regulation of transcription factor activity. To generalize the intended target to other relatable targets, this assay endpoint is annotated to the dna binding intended target family, where the subfamily is stat protein.
A total of 1060 chemcials from the ToxCast library were tested in eight-point concentration-response experiments. Cell culture and cytotoxicity assays were conducted at Thermo Fisher Scientific's Custom Services facility (Madison, WI). A single lot of human HepaRG cells (Thermo Fisher Scientific, Frederick, MD) was used for the cell culture experiments. 96-well format collagen type I coated plates of human HepaRG cells were prepared using established methods. Briefly, cryopreserved HepaRG cells were thawed, plated at a density of approximately 100,000 cells/well in HepaRG Thaw, Plate, and General Purpose media (HPRG770, Thermo Fisher Scientific), and incubated for 48 hours. 0.5% DMSO was selected as vehicle control to balance the requisite need of DMSO in HepaRG cultures to maintain differentiation (for example, baseline metabolism, proportions of hepatocytes vs. cholangiocytes), while enabling further hepatic receptor pathway activation (for example, PXR and CAR) in response to chemical exposure. 48 hours after plating, the culture medium was replaced with HepaRG Serum-Free Incudtion Media. Cells were exposed to each test chemical in duplicate and maintained in CO2 incubators for another 48 hours. Chemical plates were thawed to room temperature and 200x concentrations of treatment groups were prepared. 8-point conentration-reponse curves were made with the highest exposure at 100 uM, followed by half-log dilutions, all in 0.5% DMSO. Each test plate contained variouse controls, induction positive controls (1mM phenobarbital), cytotoxicity positive controls ([…] aflatoxin B1), vehicle controls (0.5% DMSO), and total lysis controls (0.5% DMSO). Cell morphology images were taken using an Essen IncuCyte FLR automated microscope, with six 96-well plates imaged in about 24 minutes. Images were captured and exported and JPEG files. Spent culture media was transfered to black-well plates for the LDH assay, and remaining media was sorted at -80 C for later use. Cells were treated with RLT buffer and frozen until shipped for gene expression analysis. Total RNA was isolated from the cell suspension in 75 uL of Buffer RLT (Qiagen, Germantown, MD 20874) by Quintiles/Expression Analysis (Durham, NC) using a custom isolation procedure. Total RNA from each plate well was transferred to a preamplification plate. Fluidigm's 96.96 Dynamic ArrayTM (Fluidigm, Amsterdam, the Netherlands) technology was used for gene expression analyses by quantitative reverse transcription polymerase chain reaction (qRT-PCR, performed by Quintiles/Expression Analysis, Durham, NC)89. Standard TaqManTM Assays (Applied Biosystems/ThermoFisher Scientific, Foster City, CA) were used to assess the expression of 93 genes selected based on their selectivity and sensitivity to important hepatic receptors known to be modulated by environmental chemicals; importance in human hepatocyte functionality; and hepatotoxicity. […]
As for `O=C(Nc1ccc(Cl)cc1)Nc1ccc(Cl)c(Cl)c1`, the AC50 (usually the midpoint of the concentration-response curve, whichever way the signal moves) was 14.2 µM (active).
`Cc1cc2c(cc1C(F)(F)F)N(C(=O)Nc1ccc(Oc3cccnc3C)nc1)CC2`: the compound was classed as inactive.
As to `CN(C[C@@H](CC[N+]12CCC(C3CCCCC3)(CC1)CC2)c1ccc(Cl)c(Cl)c1)C(=O)c1cc(C(F)(F)F)cc(C(F)(F)F)c1`, the call was inactive.
As to `CCCCCCCCCCCO`, the compound was classed as inactive.
For `C[C@]12CC[C@@H]3c4ccc(O)cc4CC[C@H]3[C@@H]1CCC2=O`, the compound was called inactive.
For the compound `CN(C)c1ccc(C(=C2C=CC(=[N+](C)C)C=C2)c2ccc(N(C)C)cc2)cc1`, the AC50 is 39.3 µM (active).
In the case of `CCO[Si](CCCNC(N)=O)(OCC)OCC`, the call was inactive.
On to `c1ccc(C[n+]2cccc3ccccc32)cc1`, for which the half-maximal activity concentration (AC50) is 20.5 µM (active).
Turning to `CC/C(=C(/CC)c1ccc(O)cc1)c1ccc(O)cc1`, the AC50 was 90.8 µM (active).
Take `CCCCCCCCCCCC[N+](C)(C)C`: the outcome was inactive.
As to `Cc1ccc2oc(CN(Cc3ccccc3)C(=O)Nc3c(F)cc(F)cc3F)c(-c3ccc(Cl)cc3)c2c1`, the compound was classed as inactive.
The same measure, in the same setting: in the case of `O=C(O)c1ccccc1C(=O)OCc1ccccc1` it was “inactive”; in that of `CCCCCc1ccc(N)cc1`, “inactive”; in that of `C[C@]12CC[C@@H]3c4ccc(O)cc4CC[C@H]3[C@@H]1CC[C@H]2O`, “inactive”.
Turning to `CC(C)(O)c1ccc(CNC(=O)c2cccnc2Oc2ccc3nonc3c2)cc1`, the compound was classed as inactive.
With `Oc1ccccc1`, the call was inactive.
On to `COc1ccc2cc(S(=O)(=O)N[C@H](CC(=O)N[C@H](Cc3ccc(CN4[C@H](C)CCC[C@@H]4C)cc3)C(=O)N(C)C(C)C)c3ccc4c(c3)OCO4)ccc2c1`, for which the AC50 was 12.4 µM (active).
Regarding `O=c1c(-c2ccc(O)cc2)coc2cc(O)cc(O)c12`, the result was inactive.
For `O=C=NCCCCCCN=C=O`, the compound was classed as inactive.
In the case of `Cc1c2ccccc2c(C)c2c1ccc1ccccc12`, the compound was called inactive.
On the same count and under the same terms, in the case of `CC1(C)NC(=O)N(c2ccc([N+](=O)[O-])c(C(F)(F)F)c2)C1=O` it was “inactive”; in that of `CC[C@@H]1C[C@H](N(Cc2cc(C(F)(F)F)cc(C(F)(F)F)c2)C(C)=O)c2cc(C(F)(F)F)ccc2N1C(=O)OC(C)C`, “inactive”.
Same read-out and setting: then `NCc1cccc(C2CCN(C(=O)c3ccc(C#Cc4ccccc4F)o3)CC2)c1`, with “inactive”.
Turning to `CC[C@H](NC(=O)c1cc(F)ccc1NS(=O)(=O)c1cccc2cccnc12)c1ccccc1`, the outcome was inactive.
For the compound `c1ccc2ccccc2c1`, the result was inactive.
The same measure, in the same setting: then `O=C1c2ccccc2C(=O)N1CCc1noc(-c2ccc(CN3CCCCCC3)s2)n1`, with “inactive”.
Consider `CC(C)(C)c1csc(-c2cc3cc(OCc4ccccc4CC(=O)O)ccc3o2)n1`, for which the AC50 is 91 µM (active).
On to `O=C1O[C@H]([C@@H](O)CO)C(O)=C1O`, for which the compound was classed as inactive.
For the compound `CCCCCCCCOc1ccc(C(=O)c2ccccc2)c(O)c1`, the outcome was inactive.
In the case of `O=C(O)Cn1c(=O)n(Cc2ccc(Br)cc2F)c(=O)c2ccc(Cl)cc21`, the compound was called inactive.
On to `O=c1ccc2ccccc2o1`, for which the compound was classed as inactive.
Take `O=C(OCCCCCCOC(=O)c1ccccc1)c1ccccc1`: the compound was called inactive.
On the same count and under the same terms, in the case of `CCN(Cc1cccc(S(=O)(=O)O)c1)c1ccc(C(=C2C=CC(=[N+](CC)Cc3cccc(S(=O)(=O)O)c3)C=C2)c2ccccc2S(=O)(=O)[O-])cc1` it was “inactive”.
On to `Cc1cc(F)ccc1-c1cc(N2CC[C@@H](O)[C@H]2CO)ncc1N(C)C(=O)C(C)(C)c1cc(C(F)(F)F)cc(C(F)(F)F)c1`, for which the result was inactive.
As for `COc1cc(C(=O)NC2CCN(C)CC2)ccc1Nc1ncc2c(n1)N(C1CCCC1)CC(F)(F)C(=O)N2C`, the AC50 is 27.3 µM (active).
As for `CCCCCCCCCCCCO`, the compound was called inactive.
For `O=C(O)Cc1cc(I)c(Oc2ccc(O)c(I)c2)c(I)c1`, the call was inactive.
On to `Clc1cc(Cl)c2c(c1)N=C1CCCCCN1C2`, for which the result was inactive.
The same measure, in the same setting: then `O=C(O)c1ccccc1-n1cc(C(=O)O)c(=O)c2cc(Nc3c(F)cc(F)cc3Cl)c(Cl)cc21`, with “inactive”.
With `Cc1cn([C@H]2C[C@H](N=[N+]=[N-])[C@@H](CO)O2)c(=O)[nH]c1=O`, the compound was called inactive.
